High-throughput results from PubChem.
Cdc25B block – inhibitors of human Cdc25B phosphatase. 0.1% of 65,000 active. P30305. recombinant Cdc25B, OMFP fluorescence Ex485/Em525. inhibition, %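 (compounds tested at 10 µM final in the well)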. AID 368; in the data active = inhibition above about 50%
Target sequence (P30305 whole entry, looked up): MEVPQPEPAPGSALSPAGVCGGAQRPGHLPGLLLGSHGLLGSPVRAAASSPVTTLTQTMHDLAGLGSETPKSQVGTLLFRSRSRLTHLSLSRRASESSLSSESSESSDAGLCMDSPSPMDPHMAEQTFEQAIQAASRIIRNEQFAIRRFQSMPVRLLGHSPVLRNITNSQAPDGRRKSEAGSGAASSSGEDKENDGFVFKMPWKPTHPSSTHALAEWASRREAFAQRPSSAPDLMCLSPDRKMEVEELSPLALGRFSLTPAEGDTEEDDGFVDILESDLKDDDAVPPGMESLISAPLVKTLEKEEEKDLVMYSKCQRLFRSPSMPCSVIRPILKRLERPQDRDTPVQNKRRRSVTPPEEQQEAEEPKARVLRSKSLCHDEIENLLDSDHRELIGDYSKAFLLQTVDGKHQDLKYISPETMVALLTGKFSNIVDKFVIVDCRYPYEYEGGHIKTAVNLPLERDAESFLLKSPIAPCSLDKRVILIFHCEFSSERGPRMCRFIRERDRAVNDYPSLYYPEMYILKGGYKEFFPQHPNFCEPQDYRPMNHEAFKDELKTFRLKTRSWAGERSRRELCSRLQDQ
BAP1 block – human BAP1 deubiquitinase inhibition; calls only at 20 µM; recombinant BAP1, Ub-AMC hydrolysis fluorescence kinetic; stronger effect = lower value; 0.48% of 72,000 active; AID 436;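 active = activity remaining at or below 50% of control, provided the compound also passes the data quality filters; inactive = the rest, including low values that fail the filters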;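 also: 100% = DMSO wells rate and 0% = substrate alone blank rate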
HePTP inhibitor – human HePTP phosphatase inhibition; P35236; inhibition, % at 20 µM; 0.64% of 110,000 active; recombinant HePTP phosphatase activity, OD absorbance; in the data active = inhibition above about 50%;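 also: plate controls were vehicle for no effect and reference inhibitor for full effect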
DUSP1 inh – human dual specificity phosphatase 1 inhibition; 0.15% of 65,000 active; P28562; recombinant MKP-1, OMFP hydrolysis fluorescence; inhibition, %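 (compounds tested at a single concentration somewhere between 10 and 100 µM)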;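 active = inhibition above about 50%, limit read from the data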;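 also: 0% = DMSO max control wells and 100% = wells with enzyme stopped by NaOH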
PLAP act – activators of human placental alkaline phosphatase. activation fold at 20 µM. 1.2% of 96,000 active. P05187. purified PLAP enzyme, luminescent substrate read-out; stronger effect = higher value. AID 696; in the data active = activation fold above about 2
The depositor's hits bear a star; i = inactive; . = not tested or not shown; + = active, no number. Hits are enriched below; roughly 1.4% of the tested compounds scored in any of these assays.

SMILES	Cdc25B block	BAP1 block	HePTP inhibitor	DUSP1 inh	PLAP act
COc1ccc2c(Cl)c(C(=O)N/N=C/c3ccc4c(c3)OCO4)sc2c1	.	.	.	.	1
CN(C)/C=C/C=C/C=C1\CCC/C(=C\C=C\N(C)C)C1=O	.	.	-1	.	.
CCOc1ccccc1NC(=O)CCSc1nc2n[nH]c(C)c2c(=N)n1-c1ccccc1Cl	-5	i	-7	32	1.8
O=C(NNC(=O)C1CCCCC1)c1cnccn1	.	.	.	.	2*
COc1ccc(-c2[nH]ncc2/C=C(\C#N)C(=O)NC2CC2)cc1	.	.	.	.	2.6*
COc1ccc(C2C(=O)c3ccccc3C2=Nc2cccc(C(C)=O)c2)cc1 (stereo unspecified)	.	.	-6	.	.
CCNC(=S)NNC(=O)c1cc(-c2cccc(OCC)c2)nc2ccccc12	.	.	.	.	2.7*
CC(=O)Nc1cc(-c2ccc(C)cc2)nn1Cc1ccccc1	.	.	104*	.	.
CC1=C(C(=O)OCCOc2ccccc2)C(c2ccc(F)cc2)C2=C(CCCC2=O)N1 (stereo unspecified)	.	i	.	.	.
Cc1ccc(OCC(=O)N(C)c2ccccc2)c(C)c1	.	.	5	.	.
COc1ccc(NC(=O)COc2ccc(C(C)(C)c3ccccc3)cc2)c(OC)c1	.	.	102*	.	.
Cc1ccc(C(=O)CSc2ncn[nH]2)cc1	-4	i	-1	0	2.3*
CC(C)C(c1nnnn1Cc1ccccc1)N(Cc1ccco1)Cc1cccs1 (stereo unspecified)	-14	i	9	11	1.2
O=C(O)c1ccccc1/C=C1/SC(=S)N(c2ccc(F)cc2)C1=O	.	.	6	.	.
CCOC(=O)Cn1c(-c2nonc2N)nc2ccccc21	.	.	-3	.	.
O=C1c2cccc3cccc(c23)C(=O)N1CCN1CCN(S(=O)(=O)c2ccc3ccccc3c2)CC1	.	.	-9	.	.
COc1cc(/C=C2/SC(=S)NC2=O)cc(Cl)c1OCc1cccc2ccccc12	.	.	102*	.	.
Clc1ccccc1CN(Cc1ccccc1)c1ncnc2nc[nH]c12	4	i	12	-3	1.7
C=CCN1C(=O)C(CC(=O)O)SC1=Nc1c(C)n(C)n(-c2ccccc2)c1=O (stereo unspecified)	-8	i	4	7	1.3
CC(=O)NC1=NC(=O)/C(=C/c2cc(C)n(-c3cccc(C(=O)O)c3)c2C)S1	.	.	101*	.	.
c1cc(CSc2nc3ccccc3[nH]2)nc(CSc2nc3ccccc3[nH]2)c1	.	.	-7	.	.
Cc1ccc2c(c1)N(CCC(=O)NCC1COc3ccccc3O1)C(=O)CO2 (stereo unspecified)	-13	i	3	4	2.2*
COc1cccc(NC(=O)[C@@H]2CCCN2C(=O)C2CCN(S(=O)(=O)c3ccc(C)cc3)CC2)c1	2	i	-6	-8	2*
N#CC(C#N)=NNc1ccc(O)c(C(=O)O)c1	.	.	69*	.	.
CCC(C)(C)n1nnnc1CN1CCC(c2nc3ccc(C)cc3[nH]2)CC1	-13	i	2	-4	2.3*
SMILES	Cdc25B block	BAP1 block	HePTP inhibitor	DUSP1 inh	PLAP act
Cc1[nH]n(-c2ccc([N+](=O)[O-])cc2)c(=O)c1C=NCCN1CCN(C(=O)c2ccccc2)CC1	.	.	.	.	2*
CCOc1ccc(C(=O)Nc2ccc(OC(F)(F)F)cc2)cc1	.	.	103*	.	.
CCOc1ccc(NC(=O)N(CCC(C)C)C2CCN(C(C)=O)CC2)cc1	.	.	.	.	2*
O=C1N=c2ccccc2=C1N=Nc1nc(O)c(-c2c(O)[nH]c3ccccc23)s1	.	.	66*	.	.
CCn1c(=S)[nH]c2ccccc21	.	.	.	.	2.1*
COc1cccc(OC)c1C(=O)NNC(=O)c1cccc(C)c1	.	.	2	.	.
COc1cc(/C=C2/SC(=S)NC2=O)cc(Cl)c1OCc1ccccc1F	.	.	-2	.	.
COc1cc2c(C(=O)NCc3ccc4c(c3)OCO4)cn(CC(C)C)c(=O)c2cc1OC	-1	i	10	24	0.9
Oc1[nH]c2ccccc2c1C1=NCCCC1	2	i	11	-2	1
O=C1NN(c2ccc(F)c(Cl)c2)C(=O)/C1=C\c1ccco1	.	.	99*	.	.
COc1ccc(-c2cc(C(=O)Nc3ccc(C)c(C)c3)c3ccccc3n2)cc1	.	.	11	.	.
Cc1cccn2cc(CNS(=O)(=O)c3cccc(F)c3)nc12	.	.	.	.	2.3*
COc1ccc(C)cc1NC(=O)C(=O)NNC(=O)c1ccco1	.	.	.	.	2.5*
NC(=O)c1c(NC(=O)CCC(=O)O)sc2c1CCCC2	.	.	-4	.	.
O=C(Cc1ccc(F)cc1F)Nc1cccc2ccccc12	.	.	3	.	.
CNC(=S)NNC(=O)CCn1nc(C)c(Br)c1C	.	.	.	.	2.1*
N#C/C(=C\c1cn[nH]c1-c1ccc(Cl)cc1)C(=O)NCc1ccccc1	.	.	.	.	2.1*
Cc1ccc2nc(SCC(=O)c3cc(C)n(C)c3C)[nH]c2c1	.	.	.	.	1.1
CCC(C)c1ccc(OCCOc2ccc(/C=C3/SC(=S)N(C)C3=O)cc2OC)cc1 (stereo unspecified)	.	.	-15	.	.
O=C(N/N=C\c1cc(Cl)cc([N+](=O)[O-])c1O)c1ccc(Br)cc1	.	.	65*	.	.
Cc1cc(NC(=O)CSc2nc3cc(Cl)ccc3s2)no1	.	.	.	.	0.5
CC(C)(C)C(=O)c1sc(Nc2ccccc2)nc1N	-13	i	4	85*	1
Cc1onc(-c2ccccc2Cl)c1C(=O)Nc1sc(C)c(C)c1C(=O)OC(C)C	.	.	1	.	.
CCCOc1ccc(OC(=O)c2cccc([N+](=O)[O-])c2)cc1	.	i	.	.	.
O=C1NCC(Cn2c3ccccc3c3ccccc32)O1 (stereo unspecified)	.	.	104*	.	.
SMILES	Cdc25B block	BAP1 block	HePTP inhibitor	DUSP1 inh	PLAP act
N#C/C(=C/c1ccc(O)cc1)C(=O)Nc1cccc(Br)c1	.	.	2	.	.
CCc1cc(=O)oc2cc(OC)ccc12	.	.	6	.	.
O=C(COc1ccccc1Cl)NC(=O)NC1CCCC1	-2	i	1	3	0.7
COC(=O)CCC(=O)Oc1ccc(OC(=O)CCC(=O)OC)cc1	59*	.	4	56*	.
COc1ccc(N2C(=O)c3ccccc3NC2c2ccc(OC)cc2OC)cc1 (stereo unspecified)	.	.	8	.	.
O=S(=O)(/N=C(/c1ccccc1)N1CCOCC1)c1ccccc1	.	.	4	.	.
COc1ccc(C(=O)Nc2ccccc2C(=O)NC(C(=O)Nc2cccc(C)c2)C(C)C)cc1 (stereo unspecified)	.	.	5	.	.
COc1ccc(S(=O)(=O)Nc2cc3c(C(C)=O)c(C)oc3c3ccccc23)cc1	.	.	-3	.	2*
Nc1nc2n(n1)C1(CCCCC1)C1=C(CCCC1)N2	9	i	-12	41	2.1*
O=C(/C=C/c1ccco1)Nc1ccccc1C(=O)O	.	.	96*	.	.
Cc1cccc(N2CCN(Cc3oc(CO)cc(=O)c3O)CC2)c1C	.	.	.	.	2.2*
N#CC1=C(N)C(C#N)(C#N)C(c2cccnc2)C2CSCC=C12 (stereo unspecified)	.	.	5	.	.
CN(C)C1(c2cccnc2)CS(=O)(=O)C1	.	.	20	.	.
COc1ccc(CCN2C(=O)c3[nH]nc(-c4ccccc4O)c3C2c2cccc(O)c2)cc1OC (stereo unspecified)	10	i	1	21	2.9*
O=C(Nc1ccc(-c2ccc(NC(=O)c3cccnc3)c(Cl)c2)cc1Cl)c1cccnc1	.	.	-20	.	.
Cc1ccc(C)c(NC(=S)NNC(=O)c2ccco2)c1	.	.	.	.	2.5*
Nc1nc(SCC(=O)Nc2ccc(Br)cc2F)n[nH]1	3	i	11	1	2*
C=CCn1c(SCc2nc3ccccc3[nH]2)nnc1-c1ccccn1	1	i	-7	-13	2*
Cc1cc2c(N)cccc2nn1	52*	i	7	8	0.9
